# The whole screen tested about 360,000 compounds, of which about 3,700 (1%) were called active. Inconclusive results (about 2%) are left out.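 The calls were made as follows: active = normalized GFP-positive differentiation at or above the plate's own cutoff, the solvent-only control mean plus 3 SD; inconclusive = no clear call, values can overlap the other calls; inactive = the rest.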 The sample as a whole holds a higher share of actives than the screen did.
# Assay: HoxA9-arrested leukemia cell differentiation promoters – flow cytometry, MLPCN library, primary screen (AID 624256);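 as to GFP+ MAC1+ double positive: cells exposed to compound for four days before flow analysis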;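 as to normalized GFP-positive differentiation: cells exposed to compound for four days before flow analysis; 0% = DMSO wells and 100% = fulvestrant positive control at 5 µM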
# Conditions: ER-HoxA9 myeloid progenitors, lysozyme-GFP differentiation, at 10 µM; GFP+ MAC1+ double positive: measured here: differentiation confirmed by MAC1 staining, stronger effect = higher value; normalized GFP-positive differentiation: stronger effect = higher value
SMILES,GFP+ MAC1+ double positive [%],outcome,normalized GFP-positive differentiation
COc1ccc(CNC(=O)c2nnn(CC(=O)Nc3cc(C)cc(C)c3)c2N)cc1,0.5,inactive,
COC(=O)[C@]12CCCCC=C1N(CCC1=CCCCC1)C(=O)[C@H](CC(=O)NCC1CCCCC1)C2,1.7,inactive,
Cc1cc(=O)oc2c1c(C)nn2-c1ccc(Cl)cc1,0.3,inactive,
COC(=O)C1C(=O)c2c([nH]c(C(=O)OCCSC)c2C)CC1C (centres undefined),3.1,inactive,
Cc1cccnc1C(NC(=O)C1CCN(Cc2ccc(Cl)c(Cl)c2)CC1)c1ccc(Cl)cc1 (centres undefined),0.8,inactive,
Cc1ccc(-n2nc3cc(C)c(NC(=O)c4cccnc4)cc3n2)cc1,5.5,,15.8% (active)
C=CCn1c(SCc2cccc(F)c2)nc2cc(C(=O)N3CCC(C(N)=O)CC3)ccc2c1=O,0.5,inactive,
Cc1cccn2c(=O)c(C=O)c(Nc3ccc(S(N)(=O)=O)cc3)nc12,0.8,inactive,
Cc1ccc(Nc2ccccc2N)cc1,0.6,,231% (active)
N#CC1=C(N)Oc2cc(N)ccc2C1c1ccccc1 (centres undefined),0.2,inactive,
COc1ccccc1Cc1c(-c2ccc(Cl)cc2)nc2c3ccccc3ccn12,0.5,inactive,
COc1cc(/C=N/O)cc(Br)c1OCc1cccc(Cl)c1,0.1,inactive,
CCN(CC)CCN(C)C(c1ccnc2ccccc12)c1nnnn1-c1ccc2c(c1)OCCO2 (centres undefined),2.1,inactive,
CCCCC(=O)Nc1nc(C)c(-c2csc(Nc3ccc(Cl)cc3)n2)s1,0.8,inactive,
CCc1nc2c(OCc3ccccc3)cccn2c1N(C)C(=O)c1ccco1,1.6,inactive,
O=C(c1ccco1)N1CCN(C(=O)C2CC(c3ccc(F)cc3)=NO2)CC1 (centres undefined),12.6,,34.4% (active)
O=C(O)c1ccc(NN=CC2=C(N3CCOCC3)/C(=C/c3ccccc3)CC2)cc1,0.1,inactive,
Cc1ccc(C2=CSC3=NS(=O)(=O)CCN23)cc1C,4.9,,25% (active)
O=c1c(-c2ccc(Cl)cc2)[n+]([O-])c2ccccc2n1OCc1nc2ccccc2[nH]1,0.7,inactive,
COc1ccc(S(=O)(=O)N2CCOCC2)cc1C(=O)NC1CCCCC1,0.6,inactive,
Cc1cc2nc(-c3ccc(Cl)cc3)c(Cc3cccc(F)c3)n2c(C)c1Br,1.3,inactive,
CCCCCc1c(Cc2ccccc2)ncn1CCc1ccccc1OC,3.9,inactive,

SMILES,GFP+ MAC1+ double positive [%],outcome,normalized GFP-positive differentiation
COCCCn1c(=O)/c(=C/c2ccccc2OC(C)C)s/c1=C(\C#N)C(=O)Nc1ccc(C(=O)O)cc1,2.8,,20.2% (active)
COC(=O)c1c(-c2ccc(C)cc2)csc1N,2,inactive,
O[C@@H]1C[C@H](c2ccccc2)N(Cc2cccs2)C[C@H]1n1cc(C2CC2)nn1,0.6,inactive,
CCOc1ccc(C(=O)Nc2cccc(-c3ccc4nncn4n3)c2)cc1,1.2,inactive,
FC(F)(F)c1cccc(-c2nc3ccccc3n2C(c2ccccc2)c2nc3ccccc3[nH]2)c1 (centres undefined),3.2,inactive,
O=C(CSc1cccc[n+]1[O-])c1ccc(Cl)cc1,0.4,inactive,
Cc1cc(=O)oc2c3c(cc(OCC(=O)NCC(O)c4ccccc4)c12)OC(C)(C)CC3 (centres undefined),7.8,inactive,
CC(C)CC(COCc1ccc(Cl)cc1)N1CCN(C(=O)c2ccc(C(F)(F)F)cc2)CCC1=O (centres undefined),5.1,,7.54% (active)
Cc1nn(C)cc1N1C(=O)c2cccc3c(N)ccc(c23)C1=O,4.9,,289% (active)
Cc1cc2c(cc1C)N1C(=O)c3cc4ccccc4cc3NC(=O)C1C(=O)N2 (centres undefined),1.5,inactive,
CCCCCCCCN1C(=O)[C@H](CC(=O)NCc2cccc3ccccc23)C[C@@]2(C(=O)OC)CCCCC=C12,1.4,inactive,
Cc1cc(C)n(C(=O)c2ccc(C)c(S(=O)(=O)N3CCOCC3)c2)n1,3.4,,11% (active)
Cc1cccc(C)c1NC(=O)C(c1ccc(C(F)(F)F)cc1)n1c(=O)c(-c2ccco2)nc2ccccc21 (centres undefined),2.6,inactive,
O=C(C(=O)N1CCN(c2ccccc2)CC1)c1ccc2c(c1)OCO2,1,inactive,
Cc1nc2c(OCc3cccc(Cl)c3)cccn2c1N(C)CC1CC1,0.4,inactive,
CC(=O)Nc1cccc(OCC(=O)/C=C2\N(C)c3ccccc3C2(C)C)c1,0.5,,24.3% (active)
CN(Cc1ccccn1)Cc1nc(-c2ccc(Cl)cc2)no1,0.5,,34.3% (active)
CCOC(=O)N1CCN(C(=O)c2cc3c(-c4ccc(Cl)cc4)nn(C)c3s2)CC1,33.3,,83.1% (active)
OC[C@@H]1CN(Cc2ccncc2)C[C@H](n2cnc3c(N4CCN(c5ccccc5)CC4)ncnc32)O1,1.1,inactive,
COc1ccccc1N1CCN(S(=O)(=O)CCNC(=O)c2ccc(OC(C)C)cc2)CC1,1,,44.1% (active)
CSc1ncccc1C(=O)NC1CCCCCC1,4.7,,171% (active)
O=C1C(Sc2cccc(F)c2)=C[C@@]2(O)CC[C@@H](O)[C@]1(Sc1cccc(F)c1)[C@H]2O,2,inactive,

SMILES,GFP+ MAC1+ double positive [%],outcome,normalized GFP-positive differentiation
CCN1C[C@@H]2[C@@H]3C(=O)N(Cc4ccccc4)C(=O)[C@@H]3[C@](C)(C1=O)N2C(=O)c1ccc(C(C)(C)C)cc1,1.2,inactive,
CC1CCc2sc(C(=O)NCC(c3ccco3)N3CCCCC3)cc2C1 (centres undefined),0.5,inactive,
CCOC(=O)c1cc(-c2nnc(-c3cc(OC)c(OC)c(OC)c3)o2)c(C)nc1C,0.3,inactive,
COc1cccc(OC)c1C(=O)NC(=S)NCc1ccco1,0.3,inactive,
Cc1ccc(NC(=O)CCC(=O)c2ccc(Br)cc2)cc1,0.4,inactive,
Cc1ccccc1S(=O)(=O)N1[C@@H](c2cccc(Cl)c2)C(C(=O)OC(C)(C)C)=CC[C@H]1c1ccc(Cl)cc1,0.4,inactive,
CCCOc1ccc(C2=CSC3=NCCN23)cc1Cl,0.8,inactive,
COc1cc(-c2noc(C3CCCN(S(=O)(=O)c4cccc(Cl)c4)C3)n2)cc(OC)c1OC (centres undefined),16.1,,28.5% (active)
CCc1ccc([C@@H]2CC(=O)[C@@H]3CN(S(=O)(=O)c4ccc(C)cc4)[C@H](c4ccc(Cl)cc4)C[C@@H]3N2S(=O)(=O)c2ccc(C)cc2)cc1,1.2,inactive,
CCN1CC(CN(C)Cc2nc(-c3ccc(Cl)cc3)no2)CC1=O (centres undefined),0.3,inactive,
CC1Cc2ccccc2N1S(=O)(=O)c1cccc(C(=O)OCC(=O)N2CCOCC2)c1 (centres undefined),1,inactive,
CC(=O)C[C@@H]1OC[C@H](C)N1S(=O)(=O)c1ccc(C)cc1,3,inactive,
COc1ccc(NCCc2ccccn2)cc1,0.7,inactive,
CC(=O)Nc1cc(-c2cccc(CO)c2)cn2c(-c3cccc(C(F)(F)F)c3)cnc12,0.8,inactive,
CC(=O)Nc1cccc(Nc2ccc(C#N)cc2)c1,0.5,inactive,
S=c1[nH]nc(-c2cccs2)n1/N=C/c1cn(-c2ccccc2)nc1-c1ccc(Cl)cc1,0.1,inactive,
Fc1cccc(Cl)c1COc1ccc(-c2nnco2)cc1,1.8,inactive,
CN1C=CC=C/C1=C1\SC(=S)N(Cc2ccccc2)C1=O,0.2,inactive,
CCOC(=O)[C@]12CCCC=C1N(CCC1=CCCCC1)C(=O)[C@H](CC(=O)N1CCOCC1)C2,4.8,inactive,
Cc1cnc(C(=O)N2CCCC(N3CCN(c4ccccc4F)CC3)C2)cn1 (centres undefined),6.8,inactive,
CCOc1ccc(-c2noc(CCC(=O)NC3CCCC3)n2)cc1OC,0.3,inactive,
CCCS(=O)(=O)NC(=O)C1(C)CCCN(C(=O)c2cc(C)on2)C1 (centres undefined),0.6,inactive,

SMILES,GFP+ MAC1+ double positive [%],outcome,normalized GFP-positive differentiation
COc1cc(/C=C2/SC(=S)N(Cc3ccccc3)C2=O)cc(OC)c1O,6.9,,111% (active)
CN(C)CCNC(=O)/C(=C/c1cccc([N+](=O)[O-])c1)NC(=O)c1ccccc1,0.5,inactive,
Cc1ccccc1-c1csc(C(O)c2cccc(Cl)c2)n1 (centres undefined),0.8,inactive,
OC(c1ccccc1)c1nc(-c2cnc3ccccc3c2)cs1 (centres undefined),0.6,inactive,
CCOc1ccc(C(=O)Nc2ccc(S(=O)(=O)NCC3CCCO3)cc2)cc1OCC (centres undefined),2.1,,18.3% (active)
O=c1c(F)cn(C2CCCO2)c(=O)n1Cc1ccccc1Cl (centres undefined),11.2,inactive,
COc1ccc(C(=O)C[n+]2ccc(C)cc2)cc1,0.2,inactive,
CCOC(=O)c1c(-c2ccccc2)oc2cc(Br)c(O)c(C=O)c12,0.5,inactive,
COc1ccc(C2C(C#N)=C(N)N(c3ncn[nH]3)C3=C2C(=O)CCC3)cc1 (centres undefined),0.3,inactive,
COc1cc(/C=C2/C(=O)NN(c3ccc(F)cc3)C2=O)cc([N+](=O)[O-])c1O,0.5,inactive,
O=C(NCc1ccc(F)cc1)c1cc(C2CCCCN2C(=O)c2ccccn2)on1 (centres undefined),2.6,inactive,
Cc1ccc(Nc2cc(C)nc3c(C)ccc([N+](=O)[O-])c23)cc1,8.4,,156% (active)
Cc1c(C(=O)NCC2CC2)sc(=O)n1Cc1cccc(F)c1,4.3,inactive,
O=C(NCC1CCCCC1)NCC1CCCCC1,5.3,,9.67% (active)
COc1cccc(-c2nn(-c3ccccc3)cc2/C=C(\C#N)C(=O)NCCCn2ccnc2)c1,0.5,,58.2% (active)
Cc1ccc(NC(=O)CCN2C(=O)c3ccccc3C2=O)cc1C,0.6,inactive,
COc1cccc2sc3cc(NCC[C@@H]4CCCN4C)ccc3c(=O)c12,1.3,inactive,
CCOC(=O)[C@]12CCCC=C1N(CCC1=CCCCC1)C(=O)[C@H](CC(=O)N1CCSCC1)C2,4.4,inactive,
CCCCOCCCNC(=O)C[C@@H]1C[C@@]2(C(=O)OCC)CCCC=C2N(CCC2=CCCCC2)C1=O,1.7,inactive,
CCC(C(=O)Nc1c(C)cccc1C)n1c(-c2cc(C)cs2)nc2ccccc21 (centres undefined),3.7,inactive,
COC(=O)C[C@H]1C=C[C@H](NC(=O)c2ccc(F)cc2)[C@@H](CO)O1,3.2,inactive,

# Reference: PubChem BioAssay AID624256 (NMMLSC, 2012)
